# Measured values: PubChem BioAssay AID1347426 (Functional Genomics Laboratory (NCATS/FGL), 2020)
# In all, about 31,000 sequences went through this assay and about 1,400 (4.5%) were called active. The full list was thinned out, with actives kept by preference. Values without a mark were called inactive.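 The calls were made as follows: active = median seed-adjusted z-score above 1 or below -1; inactive = the rest.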
# Assay: Novel Modifiers of Survival Motor Neuron (SMN) Protein: Gene Identification via Genome-wide siRNA Screen;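 also: luminescence tracks full-length SMN protein made from the SMN2 reporter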
# Details: HEK293T SMN2-luciferase reporter, siRNA knockdown, 72 h; actives lie on both sides
# Method in brief: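 HEK293T cells stably carrying an SMN2 promoter/splicing cassette–luciferase reporter were reverse-transfected with 1 pmol siRNA per well (druggable-genome library, 3 siRNAs per gene) and grown 72 h at 37 °C. Luminescence, normalized to negative-control siRNA and log10-transformed, was scored as MAD.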
row,Sequence,median seed-adjusted z-score
1,GCAUGGAAGUGUACGAGUATT against THBS3,0.429
2,GGUCCGCUACUACCACCAATT against FUT4,-0.24
3,CAUUGGUUUUGAUGAGUAUTT against SNRPE,-2.77 (active)
4,GCAUUAACCCAAUUGCUCUTT against EDNRB,0.119
5,GAACCGACAAAAGUAGAUATT against RARB,0.409
6,UGGAAUAAGUGGGCUCUGATT against ADM,0.65
7,GGACCUCCCUUCAACAUCATT against DYSF,-0.23
8,UGAUUUACCUGAGCUGUAATT against GSTT2,0.0298
9,GCGAGGGCCUUUUUGAGUATT against CRYAA,-1.03 (active)
10,CCAUCUGUUUGAACUUAGATT against TLR5,0
11,GGUAUACAAGGAAAGGUUATT against EIF4E,-0.404
12,GAGAUGAACGUGUAAAGAATT against CIR,-0.197
13,AGACAAUCGUCAUGCAAUUTT against CDC37,0
14,GAUGAUAGCCAAACCCUCATT against ZNF626,0.185
15,CGCAUUCUCCAGUCGCACATT against KRT81,-0.0955
16,GCAGAUAAGUGAACGAGAUTT against SAMHD1,-1.33 (active)
17,CUACUUAAGUGUGAUAAUATT against OCLN,0.232
18,CAACAUAUCUGCACAGGUATT against FLVCR2,-0.336
19,CAACGAAAAUCUAAAUGCATT against HMMR,0.389
20,CACGGGAUAUGGAACGAAATT against CXCR7,-0.511
21,GCUAUACGGUUGACAACGATT against ISLR,0.00807
22,GAGCUGAUCUGUUACAAGUTT against DAK,-0.372
23,AGAAGUCUGUUGCUAUGCATT against GNB5,-0.535

row,Sequence,median seed-adjusted z-score
1,GAUACUAGCUAUUUUGACATT against MAST2,0.27
2,GCAUCGCUGUAGGUUUUGATT against THBS2,-0.721
3,GCAGAUCCCUUGUUUUCCUTT against APLN,0.0181
4,GCAAAUGAGUGUGACCUAATT against RAB38,-0.165
5,GCAUCUAUGUCAACAAGAUTT against POLR2I,-3.27 (active)
6,GAUCCGUUCUGAUUAGUGATT against EZH1,0.268
7,UGAUAUUGCUUAGUCCAUUTT against PRLHR,0
8,AGGGCACAUUCACCAGUGATT against GCG,-1.18 (active)
9,GACUGACACGGAAUAGUGUTT against ZNF286A,0.0368
10,CCAUCUCGACUGACAAGAATT against TNNI3K,-0.178
11,GGUUUGGAGCGAGAGUGGATT against ASB10,0
12,CGAAGAAUCUUCCGAAGAATT against EIF2AK1,-0.546
13,CCUACUCAAUGUGAUAUAUTT against ADAMDEC1,0.0106
14,CGAGAUAACUACUUUCGGATT against RALB,-0.534
15,GAAGUAUGAAGAAGAAGUATT against KRT83,1.15 (active)
16,CGUGGAAGAUUUUCACAGATT against ZNF174,0.035
17,GCUCGGUGGUUGAUAAUCATT against SLC22A10,-0.0897
18,CCCUUCGCGUUGUUGCUCATT against DHRS1,0
19,UCCUCAACGUGUGCGAUGATT against KCNG1,-0.00995
20,GGAUCUAAUCUUAGAUGUATT against POLR2H,-2.74 (active)
21,GGCAGGAGGUUUAAGAAGUTT against PPP3R2,-0.143
22,AAUCAAAAGGGAGAACUCATT against HS3ST2,0.133
23,GGACAAGAACGGAAUUUCATT against SCLY,0.00396

row,Sequence,median seed-adjusted z-score
1,GACUGACGAUGACACGGAATT against KPNA6,-1.54 (active)
2,GGAUAUGAGUUACAUGACATT against GALNT5,-0.279
3,GGGCGAUGUCCAUCCACAATT against PIF1,-0.0455
4,CAGUGGAAAUAAUUACGUUTT against MDH1B,-1.13 (active)
5,GUAGCAGGGCUGAACCCAUTT against ZMAT5,0.292
6,GGUCUGUUCUGCAAGCACATT against PARVG,0.321
7,CUCCGUAUCAUAGAUGUAATT against PCDHB3,0.304
8,CACCAACUAAUGUUACAAUTT against IFNGR1,-0.279
9,UGAAUUUCGUAGUUCCAUATT against CNOT8,0.375
10,CCUACACCAUGAUCGGAAATT against KIF26B,-0.153
11,GACAGACUGUGCAUAUGUATT against GPR15,0.101
12,GCUUGUAGCUCUUAAGGUUTT against PPP2CA,0.731
13,GAAACCCGGUGAAAAGAAATT against VARS2,0.288
14,AACUUGUCGCUGCCCAAUATT against ABCA2,-1.18 (active)
15,UCCCAAACCUUCACCAUCATT against THAP8,-0.872
16,AACUCGCUGUUGUACCUGATT against CPSF1,3.29 (active)
17,GCUUUACCUUGGACCUGAATT against MPL,-0.0153
18,GCCCAUAUUUCAUCGUGUATT against NPY,-0.0606
19,GGACAGCUAUGACUCGGAUTT against DOC2A,0.299
20,GGUUAGACAUCAGUCCUUUTT against DHX15,1.36 (active)
21,CCUCGUCCGUAGUCUCCUUTT against ADRB1,1.06 (active)
22,GAAUGCGAUUCACACCUUUTT against CAT,0
23,GCAGAUCUCAUGUCCUCUATT against FPGS,-0.853
